The whole screen tested about 93,000 compounds, of which about 180 (0.19%) were called active. The sample as a whole holds a higher share of actives than the screen did. Values without a mark were called inactive.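 The calls were made as follows: active = activation above the screen mean plus 3 SD, with well images confirming the hit on visual review (cut at about 28% in these data, passing the limit was not always enough); inconclusive = activation above that limit but images do not confirm it; inactive = activation not above that limit.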

A short description of the assay: potentiators of TNFa-induced VCAM1 expression, primary screen, imaging, HUVEC, TNFa stimulus, immunofluorescence (AID 808).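 Also: signal is the number of cytoplasmic VCAM-1 stained grains per positive cell.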 The note with it: HUVEC TNFa-stimulated VCAM-1 immunofluorescence, high-content imaging; at 2 µM; active compounds read high.
As to `COC(=O)CN1C(=O)C2(C(C(=O)OC)=C(N)Oc3ccccc32)C2=C1CC(C)(C)CC2=O` (stereo not given), the activation is 33.9% (active).

As for `c1cncc(CNC2=NCCC2)c1`, the activation is -5.4%.

As for `O=C(NCC(c1cccnc1)N1CCN(c2ccccc2)CC1)Oc1ccccc1` (stereo not given), the activation was 1.5%.

For the molecule `CCOC(=O)C(O)(c1ccc(N)c(OC)c1)C(F)(F)F` (stereo not given), the activation is -9.7%.

On to `CNC(=O)N(C)c1nnc(C(C)(C)C)s1`, for which the activation was 4.6%.

For the origin of these results see PubChem BioAssay AID808 (Columbia University Molecular Screening Center, 2007).
